The entries come from a sample that favours the strongest signals as a whole.
Legend:
Assay in all cases: glycan array binding signal (z-score within array); higher = stronger binding
Conditions in all cases: glycan notation: IUPAC condensed, linker removed
Gal4S6S(b1-4)GlcNAc = tested on: Gal4S6S(b1-4)GlcNAc
Procedure, shortened: (§1)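 From the Consortium for Functional Glycomics database, 3228 arrays were curated, keeping only those whose protein sequence was available. Binding is given as a within-array Z-score averaged across arrays sharing a protein sequence and across linkers. Negative Z-scores can be read as non-binding.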

Gal3S6S(b1-4)GlcNAc6S = tested on: Gal3S6S(b1-4)GlcNAc6S
Procedure, shortened: as §1

Gal6S(b1-4)GlcNAc6S = tested on: Gal6S(b1-4)GlcNAc6S
Procedure, shortened: as §1

Gal3S4S(b1-4)GlcNAc = tested on: Gal3S4S(b1-4)GlcNAc
Procedure, shortened: as §1

Gal6P(b1-4)GlcNAc = tested on: Gal6P(b1-4)GlcNAc
Procedure, shortened: as §1

Gal6S(b1-3)GlcNAc6S = tested on: Gal6S(b1-3)GlcNAc6S
Procedure, shortened: as §1

Gal6S(b1-3)GlcNAc = tested on: Gal6S(b1-3)GlcNAc
Procedure, shortened: as §1

Gal6S(b1-4)Glc6S = tested on: Gal6S(b1-4)Glc6S
Procedure, shortened: as §1

Gal6S(b1-4)Glc = tested on: Gal6S(b1-4)Glc
Procedure, shortened: as §1

Gal6S(b1-4)GlcNAc = tested on: Gal6S(b1-4)GlcNAc
Procedure, shortened: as §1

Substance: SiiE (Salmonella typhimurium), A0A0H3NVH0
- glycan array binding signal (z-score) (Gal4S6S(b1-4)GlcNAc): -0.799

Substance: LcI (Legionella pneumophila)
- glycan array binding signal (z-score) (Gal3S6S(b1-4)GlcNAc6S): -0.439

Substance: AgI/II Vhelical-GFP (Streptococcus mutans)
- glycan array binding signal (z-score) (Gal3S6S(b1-4)GlcNAc6S): 1.08
- glycan array binding signal (z-score) (Gal6S(b1-4)GlcNAc6S): 2.17

Substance: Epa22
- glycan array binding signal (z-score) (Gal3S4S(b1-4)GlcNAc): -0.476
- glycan array binding signal (z-score) (Gal6P(b1-4)GlcNAc): -0.491
- glycan array binding signal (z-score) (Gal6S(b1-3)GlcNAc6S): 2.55
- glycan array binding signal (z-score) (Gal6S(b1-3)GlcNAc): 1.89
- glycan array binding signal (z-score) (Gal6S(b1-4)Glc6S): 7.08
- glycan array binding signal (z-score) (Gal6S(b1-4)GlcNAc6S): 12.6
- glycan array binding signal (z-score) (Gal6S(b1-4)Glc): 1.51

Substance: AgI/IIC123-GFP (Streptococcus mutans)
- glycan array binding signal (z-score) (Gal3S4S(b1-4)GlcNAc): -0.466

Substance: SpGH101 (Streptococcus pneumoniae), Q8DR60
- glycan array binding signal (z-score) (Gal6S(b1-3)GlcNAc): -0.229

Substance: Wza (Escherichia coli), P0A930
- glycan array binding signal (z-score) (Gal6S(b1-4)GlcNAc6S): 0.571

Substance: BambL (Burhholderia ambifaria), Q0B4G1
- glycan array binding signal (z-score) (Gal6S(b1-4)GlcNAc): -0.314
